This is an account of results in ChEMBL document CHEMBL4513141, “CO-ADD screening of NIH (USA) - Clinical Collection” (2021).

Results with a measured potency or affinity are listed apart.

One assay concerns Staphylococcus aureus. The settings on record: Concentration 20 uM; ASSAY_TEST Inhibition of Bacterial Growth; detection method Absorption (OD600); MEDIA CAMHB; plate type 384well; NBS; CORNING #3640; time 18 hr.
The next assay deals with Escherichia coli. The settings on record: Concentration 20 uM; ASSAY_TEST Inhibition of Bacterial Growth; detection method Absorption (OD600); MEDIA CAMHB; plate type 384well; NBS; CORNING #3640; time 18 hr.

The Inhibition is the drop in the measured response relative to a control, in per cent. Take `O=C(CCNNC(=O)c1ccncc1)NCc1ccccc1` [NIALAMIDE]: the Inhibition with Staphylococcus aureus was 16.28%; with Escherichia coli it was 8.37%.

With `CC[C@H](C)C(=O)O[C@H]1C[C@H](O)C=C2C=C[C@H](C)[C@H](CC[C@@H](O)C[C@@H](O)CC(=O)[O-])[C@H]21.[Na+]` [PRAVASTATIN SODIUM], the Inhibition turned out to be 12.65% with Staphylococcus aureus and 2.41% with Escherichia coli.

Turning to `CS(=O)(=O)O.Oc1ccc(C2CNCCc3c2cc(O)c(O)c3Cl)cc1` (stereo not drawn) [FENOLDOPAM MESYLATE], the Inhibition in the assay on Staphylococcus aureus was 13.63%; in the assay with Escherichia coli, -0.49%.

For the compound `Nc1nc2c(ncn2COCCO)c(=O)[nH]1` [ACYCLOVIR], the Inhibition in the assay with Staphylococcus aureus is on record as -22.02%; in the assay with Escherichia coli, 4.79%.

In the case of `O=S(=O)([O-])CCS.[Na+]` [MESNA], the Inhibition was 2.58% with Staphylococcus aureus and -2.71% in the assay with Escherichia coli.

Regarding `Cl.NC1CCN(c2cccc(Cl)n2)CC1`, the Inhibition in the assay with Staphylococcus aureus worked out at 8.14%; in the assay with Escherichia coli it was 8.42%.

Regarding `CCCN[C@H]1CCc2nc(N)sc2C1` [PRAMIPEXOLE], the Inhibition was -18.52% in the assay on Staphylococcus aureus and 2.75% in the assay with Escherichia coli.

On to `CN1C(=O)CC[C@H]1c1cccnc1` [COTININE], for which the values for the Inhibition with Staphylococcus aureus and with Escherichia coli were -20.45% and 7.12%, respectively.

Consider `COc1ccc(C2CNC(=O)C2)cc1OC1CCCC1` (stereo not drawn) [ROLIPRAM], for which the Inhibition in the assay with Staphylococcus aureus was determined as 10.42%; in the assay on Escherichia coli, 5.39%.

For the compound `CCN(CC)CC1CCCCN1CC(=O)N1c2ccccc2C(=O)Nc2cccnc21` (stereo not drawn) [OTENZEPAD], the Inhibition was 7.92% with Staphylococcus aureus and 5.55% in the assay on Escherichia coli.

For the compound `CCN(CC)C(=O)[C@]1(c2ccccc2)C[C@@H]1CN.Cl` [1R,2S-MILNACIPRAN HYDROCHLORIDE], the Inhibition in the assay on Staphylococcus aureus is reported as 5.25%; in the assay on Escherichia coli, 4.64%.

Take `Cl.O.c1cnc(N2CCN(Cc3ccc4c(c3)OCO4)CC2)nc1`: the figures for the Inhibition with Staphylococcus aureus and in the assay on Escherichia coli were 13.21% and -1.86%, respectively.

As for `O=C1CCC(N2C(=O)c3ccccc3C2=O)C(=O)N1` (stereo not drawn) [THALIDOMIDE], the results for the Inhibition in the assay with Staphylococcus aureus and in the assay with Escherichia coli were 9.61% and -2.18%, respectively.

With `CC(C)NCC(O)c1ccc(NS(C)(=O)=O)cc1.Cl` (stereo not drawn) [SOTALOL HYDROCHLORIDE], the values for the Inhibition in the assay with Staphylococcus aureus and in the assay on Escherichia coli were -25.28% and 5.97%, respectively.

In the case of `CC1CCN(CCCC(=O)c2ccc(F)cc2)CC1.Cl`, the Inhibition is recorded as 4.4% with Staphylococcus aureus and 6.76% with Escherichia coli.

For the compound `Cc1nc2n(c(=O)c1CCN1CCC(c3noc4cc(F)ccc34)CC1)CCCC2` [RISPERIDONE], the figures for the Inhibition in the assay with Staphylococcus aureus and with Escherichia coli were 4.53% and 2.58%, respectively.

As to `Cc1[nH]c(=O)c(C#N)cc1-c1ccncc1` [MILRINONE], the Inhibition with Staphylococcus aureus was 14.68%; in the assay on Escherichia coli, -0.64%.

`CC(C)(C(=O)c1cccnc1)c1cccnc1` [METYRAPONE]: the Inhibition turned out to be 4.18% with Staphylococcus aureus and 6.34% in the assay with Escherichia coli.

For `Nc1ccn([C@@H]2CS[C@H](CO)O2)c(=O)n1` [LAMIVUDINE], the Inhibition in the assay with Staphylococcus aureus stood at 9.88%; in the assay on Escherichia coli it was 8.04%.

Turning to `O=c1cnn([C@@H]2O[C@H](CO)[C@@H](O)[C@H]2O)c(=O)[nH]1` [6-AZAURIDINE], the Inhibition is reported as -22.3% with Staphylococcus aureus and 4.59% in the assay on Escherichia coli.

Consider `CC(=O)OCC(=O)[C@@]1(O)CC[C@H]2[C@@H]3CCC4=CC(=O)CC[C@]4(C)[C@H]3[C@@H](O)C[C@@]21C` [HYDROCORTISONE ACETATE], for which the Inhibition in the assay on Staphylococcus aureus was found to be 9.41%; with Escherichia coli it was 0.56%.

In the case of `C[C@]12C=CC(=O)C=C1CC[C@@H]1[C@@H]2C(=O)C[C@@]2(C)[C@H]1CC[C@]2(O)C(=O)CO` [PREDNISONE], the Inhibition was determined as 12.15% in the assay on Staphylococcus aureus and 4.61% in the assay with Escherichia coli.

On to `NC(=O)c1cnccn1` [PYRAZINAMIDE], for which the Inhibition was determined as 14.57% with Staphylococcus aureus and 2% in the assay with Escherichia coli.

For `CC(Oc1c(Cl)cccc1Cl)C1=NCCN1.Cl` (stereo not drawn) [LOFEXIDINE HYDROCHLORIDE], the Inhibition in the assay with Staphylococcus aureus is on record as 7.96%; in the assay on Escherichia coli, 0.12%.

Turning to `Cc1cccc(CCN2CCC(C(=O)c3ccc(NS(C)(=O)=O)cc3)CC2)n1.Cl.Cl`, the Inhibition with Staphylococcus aureus is reported as 15.03%; in the assay with Escherichia coli, -5.54%.

Regarding `CC(=O)C1(O)CCC2C3CC(C)C4=CC(=O)C=CC4(C)C3(F)C(O)CC21C` (stereo not drawn), the Inhibition is listed as 5.95% with Staphylococcus aureus and 2.15% with Escherichia coli.

For `Cc1cccc(CN2CCN(C(c3ccccc3)c3ccc(Cl)cc3)CC2)c1.Cl.Cl` (stereo not drawn), the figures for the Inhibition in the assay with Staphylococcus aureus and with Escherichia coli were 9.26% and 2.8%, respectively.

For `CCOC(=O)O[C@]1(C(=O)OCCl)CC[C@H]2[C@@H]3CCC4=CC(=O)C=C[C@]4(C)[C@H]3[C@@H](O)C[C@@]21C` [LOTEPREDNOL ETABONATE], the Inhibition with Staphylococcus aureus is recorded as -21.62%; with Escherichia coli, 4.07%.

In the case of `CC1(C)O[C@@H]2C[C@H]3[C@@H]4C[C@H](F)C5=CC(=O)C=C[C@]5(C)[C@@]4(F)[C@@H](O)C[C@]3(C)[C@]2(C(=O)CO)O1` [FLUOCINOLONE ACETONIDE], the Inhibition with Staphylococcus aureus is listed as -31.13%; in the assay on Escherichia coli, 6.84%.
